From PubChem BioAssay (NCATS)
Records with an inconclusive call do not appear. The source made the active and inactive calls. Calls follow the shape of the dose curve; as a rule, active = well fitted curve in the direction sought with a large enough effect; inconclusive = small, poorly fitted or top-dose-only effect, or another doubt; inactive = no such curve, though single readings can be large; an effect the other way counts as inactive or inconclusive. Where a SMILES comes first, the peptide text is derived from it.

Columns and labels:
HACAT = assay: qHTS assay to identify novel small-molecules to repurpose for Merkel cell carcinoma treatment (AID 1296009); conditions: MCC and control cell lines, CellTiter-Glo viability, 72 h; at 44.8 µM (top of the series) unless noted; also: nearly all actives have a fitted effect of over 60% in size
Method in brief: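 72 hr, 37 degree celsius; NPC 8-pt / MIPE 11-pt dose response; compound pinned in DMSO; CellTiter-Glo, 10 min RT, luminescence; normalized to no-cell and DMSO controls.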

C33A = assay: Primary qHTS to identify gynecologic anti-cancer compounds using libraries of approved drugs and bioactive compounds (AID 1345084); conditions: Gynecologic cancer cell panel viability, ATPlite luminescence, 48 h; series mostly up to 57.5 µM; also: % is scaled to controls: 0 for no effect and ±100 for the full control effect; nearly all actives have a fitted effect of over 55% in size
Method in brief: (§1)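 In this quantitative HTS, cell killing is estimated from loss of ATP-dependent luciferase light. Cells see five compound concentrations over a 48 h exposure.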

CAOV3 = assay: as above; conditions: Gynecologic cancer cell panel viability, ATPlite luminescence, 48 h; series mostly up to 57.5 µM
Method in brief: as §1

CASKI = assay: as above; conditions: Gynecologic cancer cell panel viability, ATPlite luminescence, 48 h; series mostly up to 57.5 µM
Method in brief: as §1

Es-2 = assay: as above; conditions: Gynecologic cancer cell panel viability, ATPlite luminescence, 48 h; series mostly up to 57.5 µM
Method in brief: as §1

HeLa = assay: as above; conditions: Gynecologic cancer cell panel viability, ATPlite luminescence, 48 h; series mostly up to 57.5 µM
Method in brief: as §1

Hek293T = assay: as above; conditions: Gynecologic cancer cell panel viability, ATPlite luminescence, 48 h, control line for the selectivity index; series mostly up to 57.5 µM
Method in brief: as §1

JEG-3 = assay: as above; conditions: Gynecologic cancer cell panel viability, ATPlite luminescence, 48 h; series mostly up to 57.5 µM
Method in brief: as §1

OV90 = assay: as above; conditions: Gynecologic cancer cell panel viability, ATPlite luminescence, 48 h; series mostly up to 57.5 µM
Method in brief: as §1

PA-1 = assay: as above; conditions: Gynecologic cancer cell panel viability, ATPlite luminescence, 48 h; series mostly up to 57.5 µM
Method in brief: as §1

SKOV3 = assay: as above; conditions: Gynecologic cancer cell panel viability, ATPlite luminescence, 48 h; series mostly up to 57.5 µM
Method in brief: as §1

Tov-21-G = assay: as above; conditions: Gynecologic cancer cell panel viability, ATPlite luminescence, 48 h; series mostly up to 57.5 µM
Method in brief: as §1

Tov112D = assay: as above; conditions: Gynecologic cancer cell panel viability, ATPlite luminescence, 48 h; series mostly up to 57.5 µM
Method in brief: as §1

Cc1cccc(NC(=O)CN2CCC(c3ccccn3)CC2)c1
inactive: outcome (HACAT) | Potency (C33A) | Potency (CAOV3) | outcome (CASKI) | Potency (Es-2) | Potency (HeLa) | Potency (Hek293T) | Potency (JEG-3) | Potency (OV90) | Potency (PA-1) | Potency (SKOV3) | Potency (Tov-21-G) | Potency (Tov112D)

C=C1CCC2(C(=O)OC3OC(CO)C(O)C(O)C3O)CCC3(C)C(=CCC4C5(C)CCC(OC6OC(CO)C(OC7OC(C)C(O)C(O)C7O)C(OC7OCC(O)C(O)C7O)C6O)C(C)(C)C5CCC43C)C2C1 (stereo unspecified)
inactive: outcome (HACAT) inactive [at 9.27 µM] | activity change, negative = cytotoxicity (C33A) 5.83% [at 11.6 µM] | activity change, negative = cytotoxicity (CAOV3) 1.68% [at 11.6 µM] | activity change, negative = cytotoxicity (CASKI) -6.54% [at 11.6 µM] | activity change, negative = cytotoxicity (Es-2) -3.02% [at 11.6 µM] | activity change, negative = cytotoxicity (HeLa) 11.1% [at 11.6 µM] | activity change, negative = cytotoxicity (Hek293T) 6.11% [at 11.6 µM] | activity change, negative = cytotoxicity (JEG-3) 12.2% [at 11.6 µM] | activity change, negative = cytotoxicity (OV90) 9.22% [at 11.6 µM] | activity change, negative = cytotoxicity (PA-1) 18.7% [at 11.6 µM] | activity change, negative = cytotoxicity (SKOV3) 24.5% [at 11.6 µM] | activity change, negative = cytotoxicity (Tov-21-G) 0.21% [at 11.6 µM] | activity change, negative = cytotoxicity (Tov112D) 9.24% [at 11.6 µM]

CCC(C)(C)C1CCc2c(sc(NC(=O)c3ccc(Br)cc3)c2C#N)C1 (stereo unspecified)
inactive: outcome (HACAT) | Potency (C33A) | Potency (CAOV3) | outcome (CASKI) | Potency (Es-2) | Potency (HeLa) | Potency (Hek293T) | Potency (JEG-3) | Potency (OV90) | Potency (PA-1) | Potency (SKOV3) | Potency (Tov-21-G) | Potency (Tov112D)

CC1(C)CC[C@]2(C(=O)O[C@@H]3O[C@H](CO)[C@@H](O)[C@H](O)[C@H]3O)CC[C@]3(C)C(=CCC4[C@@]5(C)CC[C@H](O[C@@H]6O[C@H](C(=O)O)[C@@H](O[C@@H]7O[C@H](CO)[C@@H](O)[C@H](O)[C@H]7O)[C@H](O)[C@H]6O)C(C)(C)C5CC[C@]43C)C2C1 (stereo partly specified)
inactive: outcome (HACAT) inactive [at 9.27 µM] | activity change, negative = cytotoxicity (C33A) -1.25% [at 11.6 µM] | activity change, negative = cytotoxicity (CAOV3) 6.34% [at 11.6 µM] | activity change, negative = cytotoxicity (CASKI) 0.127% [at 11.6 µM] | activity change, negative = cytotoxicity (Es-2) -4.47% [at 11.6 µM] | activity change, negative = cytotoxicity (HeLa) 6.83% [at 11.6 µM] | activity change, negative = cytotoxicity (Hek293T) 3.96% [at 11.6 µM] | activity change, negative = cytotoxicity (JEG-3) -0.8% [at 11.6 µM] | activity change, negative = cytotoxicity (OV90) 3.65% [at 11.6 µM] | activity change, negative = cytotoxicity (PA-1) 12% [at 11.6 µM] | activity change, negative = cytotoxicity (SKOV3) 7.57% [at 11.6 µM] | activity change, negative = cytotoxicity (Tov-21-G) 4.63% [at 11.6 µM] | activity change, negative = cytotoxicity (Tov112D) 2.05% [at 11.6 µM]

CSCC[C@H](NC(=O)[C@H](CO)NC(=O)[C@H](CCC(=O)O)NC(C)=O)C(=O)N[C@H](C=O)CC(=O)O (Ac-ESMD-aldehyde)
inactive: outcome (HACAT) inactive [at 9.27 µM] | activity change, negative = cytotoxicity (C33A) 13.1% [at 11.6 µM] | activity change, negative = cytotoxicity (CAOV3) 15.6% [at 11.6 µM] | activity change, negative = cytotoxicity (CASKI) 18.4% [at 11.6 µM] | activity change, negative = cytotoxicity (Es-2) 5.54% [at 11.6 µM] | activity change, negative = cytotoxicity (HeLa) 13.1% [at 11.6 µM] | activity change, negative = cytotoxicity (Hek293T) 8.08% [at 11.6 µM] | activity change, negative = cytotoxicity (JEG-3) 19.7% [at 11.6 µM] | activity change, negative = cytotoxicity (OV90) -2.74% [at 11.6 µM] | activity change, negative = cytotoxicity (PA-1) -0.0533% [at 11.6 µM] | activity change, negative = cytotoxicity (SKOV3) 3.55% [at 11.6 µM] | activity change, negative = cytotoxicity (Tov-21-G) -0.444% [at 11.6 µM] | activity change, negative = cytotoxicity (Tov112D) 6.37% [at 11.6 µM]

CC1(C)OC(=O)C=C[C@@]2(C)C1CC(=O)[C@]1(C)C2CC[C@@]2(C)[C@H](c3ccoc3)OC(=O)[C@H]3O[C@]321 (stereo partly specified)
inactive: outcome (HACAT) inactive [at 17.4 µM] | Potency (C33A) | Potency (CAOV3) | outcome (CASKI) | Potency (Es-2) | Potency (HeLa) | Potency (Hek293T) | Potency (JEG-3) | Potency (OV90) | Potency (PA-1) | Potency (SKOV3) | Potency (Tov-21-G) | Potency (Tov112D)

CC(C)=CCC[C@](C)(O[C@@H]1O[C@H](CO[C@@H]2O[C@@H](CO)[C@H](O)[C@H]2O[C@@H]2OC[C@@H](O)[C@H](O)[C@H]2O)[C@@H](O)[C@H](O)[C@H]1O)[C@H]1CC[C@]2(C)[C@@H]1[C@H](O)CC1[C@@]3(C)CC[C@H](O[C@@H]4O[C@H](CO)[C@@H](O)[C@H](O)[C@H]4O[C@@H]4O[C@H](CO)[C@@H](O)[C@H](O)[C@H]4O)C(C)(C)C3CC[C@]12C (stereo partly specified)
inactive: outcome (HACAT) inactive [at 9.27 µM] | activity change, negative = cytotoxicity (C33A) 7.16% [at 6.55 µM] | activity change, negative = cytotoxicity (CAOV3) 9.01% [at 6.55 µM] | activity change, negative = cytotoxicity (CASKI) 10.9% [at 6.55 µM] | activity change, negative = cytotoxicity (Es-2) 4.94% [at 6.55 µM] | activity change, negative = cytotoxicity (HeLa) -1.43% [at 6.55 µM] | activity change, negative = cytotoxicity (Hek293T) 2.28% [at 6.55 µM] | activity change, negative = cytotoxicity (JEG-3) 5.39% [at 6.55 µM] | activity change, negative = cytotoxicity (OV90) -2.38% [at 6.55 µM] | activity change, negative = cytotoxicity (PA-1) 11.1% [at 6.55 µM] | activity change, negative = cytotoxicity (SKOV3) 24.5% [at 6.55 µM] | activity change, negative = cytotoxicity (Tov-21-G) 0.809% [at 6.55 µM] | activity change, negative = cytotoxicity (Tov112D) 0.454% [at 6.55 µM]

CC(=O)C1CCC(=O)N1Cc1ccccc1 (stereo unspecified)
inactive: outcome (HACAT) | Potency (C33A) | Potency (CAOV3) | outcome (CASKI) | Potency (Es-2) | Potency (HeLa) | Potency (Hek293T) | Potency (JEG-3) | Potency (OV90) | Potency (PA-1) | Potency (SKOV3) | Potency (Tov-21-G) | Potency (Tov112D)

CC1CCC2C(C)(C)C(O)C(O)CC2(C)C12Cc1c(O)cc(CO)c(C=O)c1O2 (stereo unspecified)
inactive: outcome (HACAT) inactive [at 17.4 µM] | Potency (C33A) | Potency (CAOV3) | outcome (CASKI) | Potency (Es-2) | Potency (HeLa) | Potency (Hek293T) | Potency (JEG-3) | Potency (OV90) | Potency (PA-1) | Potency (SKOV3) | Potency (Tov-21-G) | Potency (Tov112D)

C=C1CC23CC(=O)C4C(CO)(CO)CCCC4(C)C2CCC1C3 (stereo unspecified)
inactive: outcome (HACAT) | Potency (C33A) | Potency (CAOV3) | outcome (CASKI) | Potency (Es-2) | Potency (HeLa) | Potency (Hek293T) | Potency (JEG-3) | Potency (OV90) | Potency (PA-1) | Potency (SKOV3) | Potency (Tov-21-G) | Potency (Tov112D)

CC1(C)C(=O)CCC2(C)C1C(O)C=C1COC(=O)C12O (stereo unspecified)
inactive: outcome (HACAT) | Potency (C33A) | Potency (CAOV3) | outcome (CASKI) | Potency (Es-2) | Potency (HeLa) | Potency (Hek293T) | Potency (JEG-3) | Potency (OV90) | Potency (PA-1) | Potency (SKOV3) | Potency (Tov-21-G) | Potency (Tov112D)

O=C(/C=C/c1ccc(O)cc1)OC[C@@]1(O)C=C[C@@H]2C(C(=O)O)=CO[C@@H](O[C@@H]3O[C@H](CO)[C@@H](O)[C@H](O)[C@H]3O)[C@@H]21
inactive: outcome (HACAT) inactive [at 17.4 µM] | Potency (C33A) | Potency (CAOV3) | outcome (CASKI) | Potency (Es-2) | Potency (HeLa) | Potency (Hek293T) | Potency (JEG-3) | Potency (OV90) | Potency (PA-1) | Potency (SKOV3) | Potency (Tov-21-G) | Potency (Tov112D)
